Compounds without any hit were thinned out: in the full panel of roughly 83,000, 20% have a hit.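 For each line, cells grew in 96-well plates with the test compound present at a single concentration for 48 hours.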 A number with no mark means an inactive call. The source made the active and inactive calls. Rule for the calls: active = growth percent below 10; inactive = the rest.
Experiments:
Assay in all cases: NCI-60 one-dose screen, 48 h (100 = growth as untreated, 0 = no growth, -100 = all killed)
Settings in all cases: 10 µM unless noted
HCT-15 colon = test system: HCT-15 colon
HT29 colon = test system: HT29 colon
SNB-75 CNS = test system: SNB-75 CNS
SNB-19 CNS = test system: SNB-19 CNS
U251 CNS = test system: U251 CNS
PC-3 prostate = test system: PC-3 prostate
SK-MEL-5 melanoma = test system: SK-MEL-5 melanoma
UACC-62 melanoma = test system: UACC-62 melanoma
LOX IMVI melanoma = test system: LOX IMVI melanoma
SK-MEL-28 melanoma = test system: SK-MEL-28 melanoma
SK-MEL-2 melanoma = test system: SK-MEL-2 melanoma
EKVX NSCLC = test system: EKVX NSCLC
SN12C renal = test system: SN12C renal
UO-31 renal = test system: UO-31 renal
TK-10 renal = test system: TK-10 renal
ACHN renal = test system: ACHN renal
CAKI-1 renal = test system: CAKI-1 renal
A498 renal = test system: A498 renal
CCRF-CEM leukemia = test system: CCRF-CEM leukemia
MOLT-4 leukemia = test system: MOLT-4 leukemia

Row | SMILES | growth (HCT-15 colon) | growth (HT29 colon) | growth (SNB-75 CNS) | growth (SNB-19 CNS) | growth (U251 CNS) | growth (PC-3 prostate) | growth (SK-MEL-5 melanoma) | growth (UACC-62 melanoma) | growth (LOX IMVI melanoma) | growth (SK-MEL-28 melanoma) | growth (SK-MEL-2 melanoma) | growth (EKVX NSCLC) | growth (SN12C renal) | growth (UO-31 renal) | growth (TK-10 renal) | growth (ACHN renal) | growth (CAKI-1 renal) | growth (A498 renal) | growth (CCRF-CEM leukemia) | growth (MOLT-4 leukemia)
1 | C=CCN(C)S(=O)(=O)/N=C1\NC(=O)NC1=C(Cl)Cl | -77.2% (active) | 5.89% (active) | 100% | 58.4% | -10.2% (active) | 47% | 91.6% | 32.9% | -88.3% (active) | -83.6% (active) | 90% | 62.8% | -22.5% (active) | 92.5% | 65.7% | -96.7% (active) | 2.82% (active) | 97.6% | -27.1% (active) | -19.7% (active)
2 | Cc1ccc(C2=NN(C)C(=O)C3(CCCC3)C2)cc1 | 101% | 106% | 93.5% | 105% | 103% | 102% | 101% | 98.5% | 100% | 103% | 110% | 102% | 101% | 95.5% | 97.3% | 110% | 100% | 89.4% | 111% | 102%
3 | N#Cc1cccc(CN2CCc3ncn(Cc4ccc(Cl)cc4)c(=O)c3C2)c1 | 13.5% | 28.3% | 33.2% | 19.7% | 23.1% | 18.5% | 3.19% (active) | 20.6% | 35.3% | 36.9% | 28.6% | 23.7% | 15.9% | 26% | 38.1% | 29.8% | 10.7% | 4.83% (active) | 35.9% | 43.3%
4 | NC(N)=Nc1ccc(Oc2cccc(Nc3ccc(Br)c(C(F)(F)F)c3)c2)cn1 | -68.3% (active) | -48.5% (active) | 9.31% (active) | -83.5% (active) | -79.6% (active) | -92% (active) | 16.9% | -76.9% (active) | -87.6% (active) | -32.1% (active) | -45.1% (active) | -68.8% (active) | -87.7% (active) | 38.6% | 7.85% (active) | 1.96% (active) | -5.28% (active) | -25.1% (active) | 0.633% (active) | -35.6% (active)
5 | N#Cc1ccccc1Cn1c2nc(=N)c3ccccc3c-2nc2ccccc21 | 41.5% | 15.4% | 93.8% | 65.8% | 70.4% | 56.8% | 32.5% | 56.5% | 51.1% | 90.2% | 87.9% | 49.4% | 61.5% | 51.3% | 102% | 56.4% | 50.9% | 69.7% | 70.6% | –
6 | C#CC(=O)N(c1ccc(OC)cc1OC)C(C(=O)NCC(=O)OCC)c1cccs1 (stereo not drawn) | 56.6% | -7.89% (active) | -71% (active) | 77.1% | 5.16% (active) | -13.2% (active) | 99.3% | 82.6% | -78.8% (active) | 92.4% | 95% | 36.4% | 44.9% | -79.9% (active) | 105% | -90.2% (active) | -83.9% (active) | 57.2% | -53.8% (active) | -22.2% (active)
7 | CC(C)(C)c1ccc(CC(=O)Nc2sc3c(c2C(N)=O)CCC(=O)C3)cc1 | -19.5% (active) | 3.3% (active) | 23% | 22.8% | 14.9% | 13.1% | -76% (active) | -32.8% (active) | -3.55% (active) | 5.18% (active) | -5.02% (active) | 10.8% | 6.98% (active) | -87.5% (active) | 16.6% | -90.8% (active) | -56.2% (active) | 47.7% | 10.8% | –
8 | Cc1ccc(NC(=O)c2ccc(CN3CCN(C)CC3)cc2)cc1Oc1ccc(-c2[nH]nc3ncnc(N)c23)cc1 | 99.4% | 12.6% | 75.1% | 104% | 86.8% | 84.5% | 85.2% | 84.3% | 66.7% | 88.6% | 103% | 107% | 96.4% | 85.3% | 110% | 101% | 92.5% | 94.3% | 59.5% | 71.7%
9 | NC(=O)c1c(NC(=O)c2ccccc2C(F)(F)F)sc2c1CCC(=O)C2 | 10.7% | 18.7% | 44.8% | 20.8% | 14.3% | 17.5% | -59.5% (active) | 10.4% | 19.7% | 42.4% | 45.5% | 24.3% | 40.3% | -7.49% (active) | 28.1% | 8.24% (active) | -2.3% (active) | 85.9% | 16.3% | 19.9%
10 | COc1cc(OC)c(/C=C/S(=O)(=O)Cc2ccc(OC)c(NC(=O)CCC(=O)NO)c2)c(OC)c1 | 8.57% (active) | 3.2% (active) | 31.6% | 23% | 14.6% | 28.7% | -31.6% (active) | 13.8% | 10.4% | 60% | 46.6% | 36.1% | 22.7% | 34.1% | 64.4% | 28.1% | 25.3% | -20.8% (active) | 11.5% | 17.2%
11 | CN1CCN(Cc2ccc(NC(=O)c3cncc(C#Cc4cnc5ccc(N6CCN(C)CC6)nn45)c3)cc2C(F)(F)F)CC1 | -57% (active) | -41.6% (active) | -68.9% (active) | -29.3% (active) | -96.7% (active) | -18.6% (active) | 90.5% | 92.2% | -93.1% (active) | 82% | 56.4% | -84.9% (active) | 15.7% | 20.1% | 59% | -98.1% (active) | -95.3% (active) | 43.7% | -2.14% (active) | -26.2% (active)
12 | CC(=O)c1nnn(-c2c(C(=O)n3nc(C)cc3C)sc(=S)n2-c2ccccc2)c1C | 101% | 114% | 98.4% | 99.1% | 109% | 98.2% | 100% | 86.2% | 98.8% | 112% | 108% | 90.7% | 103% | 79.8% | 138% | 102% | 91.8% | 94.9% | 101% | 94.9%
13 | Cn1cc(CNc2nc3ccc(OC/C(=C/F)CN)cc3o2)ccc1=O | 103% | 111% | 110% | 98% | 106% | 107% | 104% | 95.1% | 98.2% | 99.4% | 114% | 98.4% | 99.8% | 93.1% | 107% | 105% | 91% | 102% | 107% | 104%
14 | Cc1ccc(S(=O)(=O)NCCNc2nc(Nc3ccc(N4CCN(C)CC4)cc3)nc3ccsc23)cc1 | 29.2% | 63.4% | 67.8% | 104% | 90.8% | 87.9% | 95.9% | 103% | 97.8% | 103% | 115% | 94.9% | 97.4% | 92.4% | 121% | 106% | 74.6% | 110% | 74.3% | 79.1%
15 | CCNC(=O)N1CCc2cc(OC)c(OCCc3ccc(OC)cc3)cc2C1c1ccc(OC)cc1C (stereo not drawn) | 10.8% | -0.449% (active) | 3.67% (active) | 25.8% | 20.6% | 27.9% | -1.62% (active) | 19.5% | 4% (active) | 46.7% | 19% | 45.5% | 30.2% | 30% | 38.1% | 26.9% | 26.9% | -11.1% (active) | 36.3% | 21.2%
16 | CCCCCc1ccc(S(=O)(=O)Nc2cc(-c3csc(NC(=O)CN4CCN(C)CC4)n3)ccc2N2CCN(C)CC2)cc1 | -68.4% (active) | -25.3% (active) | 94.7% | 5.25% (active) | -32.9% (active) | 29.6% | -89.9% (active) | -78.4% (active) | -82.9% (active) | -87.3% (active) | 37.8% | 55.8% | -21.6% (active) | -94.2% (active) | 134% | 0.622% (active) | -19.8% (active) | 73.1% | 0.815% (active) | -18.4% (active)
